Results reported in PubChem BioAssay (EPA / NIEHS).
Results filed as inconclusive are left out. The source made the active and inactive calls. The calls were made as follows, unless noted: active = hit-call score of the fitted dose curve at least 0.9, where 1 is the maximum; inconclusive = response in the unintended direction; inactive = score below 0.9.

Assays:
[1] = molecular target: human Peripheral-type Benzodiazepine Receptor (PBR), TSPO (gene 706) (UniProt P30536); assay: NVS_MP_hPBR: NovaScreen (NVS) Membrane Protein Assay for human Peripheral-type Benzodiazepine Receptor (PBR) (AID 2283331);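 also: hits reduce radioligand binding relative to DMSO baseline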
In short: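 Scintillation counts of filter-bound radioligand served as read-out after 1 h chemical dosing of human colonic membrane preparations. Activity was scored as signal loss against DMSO; initial duplicates at 25 uM, confirmatory concentration series afterward.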

[2] = CEETOX_H295R_OHPREG: CeeTox H295R High-throughput Steroidogenesis Assay for OH-Pregnenolone (OHPREG) (AID 2283434; active = hit-call score of the fitted dose curve at least 0.9, where 1 is the maximum; inactive = score below 0.9); conditions: actives raise or lower the signal
In short: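 Hormone levels in spent medium were measured by tandem mass spectrometry following liquid-liquid extraction. Cells (H295R) had been forskolin-stimulated (10 uM, 48 h) before a 48 h chemical exposure at 0.1% DMSO, with activity fitted in both directions against DMSO.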

[3] = CEETOX_H295R_OHPROG: CeeTox H295R High-throughput Steroidogenesis Assay for OH-Progesterone (OHPROG) (AID 2283435; active = hit-call score of the fitted dose curve at least 0.9, where 1 is the maximum; inactive = score below 0.9;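 as to AC50: human adrenal H295R cells primed 48 h with 10 µM forskolin; 17alpha-hydroxyprogesterone secreted into medium measured by HPLC-MS/MS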); conditions: actives raise or lower the signal
In short: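 Secreted 17alpha-hydroxyprogesterone is read by tandem MS from media of forskolin-primed H295R cells dosed with chemical for 48 h. Activity is fitted in both directions against DMSO baseline; cytotoxic concentrations are re-tested diluted.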

[4] = CEETOX_H295R_PROG: CeeTox H295R High-throughput Steroidogenesis Assay for Progesterone (PROG) (AID 2283442; active = hit-call score of the fitted dose curve at least 0.9, where 1 is the maximum; inactive = score below 0.9;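 as to AC50: human H295R adrenal cells primed with 10 µM forskolin before dosing; progesterone secreted into medium by H295R cells measured by HPLC-MS/MS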); conditions: actives raise or lower the signal
In short: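 Steps: seed H295R cells and let them adhere overnight; prime 48 h with 10 uM forskolin; dose with compound in DMSO at 0.1% final for 48 h; extract medium steroids with MTBE; measure progesterone by LC-MS/MS. MTT viability was run in the same wells.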

[5] = molecular target: human CYP2D6, CYP2D6 (gene 1565) (UniProt P10635); assay: NVS_ADME_hCYP2D6: NovaScreen (NVS) CYP450-related Enzyme Activity (ADME) Assay for human CYP2D6 (AID 2283107)
In short: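 Insect-cell recombinant enzyme + fluorogenic substrate, cell-free; 1 h incubation; fluorescence intensity readout. Acetonitrile = neg. ctrl/baseline. Single-point 10 uM, duplicate; follow-up concentration series.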

[6] = tested on: Thyroperoxidase (TPO), gene 54314; assay: CCTE_Simmons_AUR_rTPO: CCTE's Amplex UltraRed Assay for Thyroperoxidase (TPO) Inhibition, Simmons Lab (AID 2283662);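 also: potency for loss of signal meaning inhibition of peroxidase activity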
In short: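 Rat thyroid microsomes (5 ug protein) were incubated with test compound (8 concentrations, 5 nM–87.5 uM final, 0.5% DMSO), 25 uM Amplex UltraRed and 300 uM H2O2 in 200 mM phosphate buffer for 30 min at 37C in the dark; fluorescence read at 544/590 nm.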

[7] = CCTE_Simmons_CellTiterGLO_HEK293T: Viability Assessment in CCTE's Assays for Thyroperoxidase (TPO) Inhibition, Simmons Lab (AID 2283665);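 as to AC50: cells exposed to compound for 24 h before readout; actives reduce ATP signal below DMSO vehicle meaning cytotoxicity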
In short: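 Cytotoxicity counter-screen: human HEK293T cells in low-serum (1% FBS) medium receive test chemical, 5 nM to 87.5 uM final, for 24 h; ATP is quantified by luciferase luminescence.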

[8] = molecular target: Luciferin 4-monooxygenase (Photinus pyralis) (UniProt P08659); assay: CCTE_Simmons_QuantiLum_inhib_2: CCTE's Firefly Luciferase Inhibition Assay, Simmons Lab (AID 2283767);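 as to AC50: potency for inhibitors that lower luciferase luminescence relative to DMSO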
In short: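 Counter-screen for nonspecific enzyme inhibition: purified firefly luciferase incubated 30 min at 37C with chemicals up to 87.5 uM final, then luminescence measured after luciferin/dATP injection; activity fitted against DMSO baseline.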

[9] = molecular target: mouse Estrogen Receptor alpha (Era), Esr1 (gene 13982) (UniProt P19785); assay: NVS_NR_mERa: NovaScreen (NVS) Nuclear Receptor Binding Assay for mouse Estrogen Receptor alpha (Era) (AID 2283378);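 also: hit means loss of bound radioligand signal relative to DMSO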
In short: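 Extracted mouse Era incubated with tritiated or iodinated radioligand plus test chemical, 18 h. Bound fraction separated on filters, counted by scintillation. DMSO = negative control/baseline; duplicate single-point at 25 uM, then concentration-response follow-up.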

[10] = CCTE_Shafer_MEA_acute_per_network_burst_electrodes_number_mean: CCTE's Neural Acute Assay for Mean Number of Electrodes in a Network Burst, Shafer Lab (AID 2284021; active = hit-call score of the fitted dose curve at least 0.9, where 1 is the maximum; inactive = score below 0.9;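 also: curves fitted for decreases only so hits reduce electrodes per burst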)
In short: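 Primary rat cortical networks, mwMEA, 37 C. 20 min stabilization, 40 min baseline, compound 0.03-40 uM, 40 min re-record. Wells need >=10 active electrodes; percent change per well, negative fitting direction.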

[11] = CCTE_Shafer_MEA_acute_network_burst_percentage: CCTE's Neural Acute Assay for Percentage of Network Bursts, Shafer Lab (AID 2284022; active = hit-call score of the fitted dose curve at least 0.9, where 1 is the maximum; inactive = score below 0.9;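 also: curves fitted for loss so actives lower network burst percentage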)
In short: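 Readout is the fraction of spikes falling in network bursts, expressed as per-well percent change from a 40-min pre-exposure baseline. Primary rat cortical neurons on MEA were exposed to 0.03-40 uM compound on DIV 13 or 15 and recorded for 40 min at 37 C.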

[12] = CCTE_Shafer_MEA_acute_cross_correlation_area: CCTE's Neural Acute Assay for Area of Cross Correlation, Shafer Lab (AID 2284024; active = hit-call score of the fitted dose curve at least 0.9, where 1 is the maximum; inactive = score below 0.9;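 also: rat primary cortical neuron networks on 48-well MEA at DIV 13 or 15 with 40 min exposure; area under pooled inter-electrode spike cross-correlation near zero lag as percent change from own baseline; curves fitted for loss of cross-correlation area so actives lower synchrony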)
In short: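 Plates equilibrated 20 min at 37 C, then 40 min baseline was recorded, compound was added (0.03-40 uM), and a further 40 min was recorded. Wells needed ≥10 active electrodes (≥5 spikes/min) on exposure day.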

[13] = CCTE_Shafer_MEA_acute_synchrony_index: CCTE's Neural Acute Assay for Synchrony, Shafer Lab (AID 2284027; active = hit-call score of the fitted dose curve at least 0.9, where 1 is the maximum; inactive = score below 0.9;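 also: network synchrony index of spontaneous spiking in primary rat cortical neurons on MEAs; fitted for loss of signal so actives lower synchrony relative to DMSO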)
In short: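 Spontaneous firing of mature rat cortical networks is captured extracellularly on microelectrode arrays at 37 C, with wells needing ≥10 active electrodes. Each compound (0.03-40 uM) is judged by the change in synchrony index from baseline over 40 min.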

[14] = CCTE_Shafer_MEA_acute_LDH: CCTE's Lactate Dehydrogenase Assay for Cytotoxicity in the Neural Acute Assay, Shafer Lab (AID 2284086);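 also: active means LDH release rises above DMSO vehicle level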
In short: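 Released lactate dehydrogenase, read at 490 nm, indicated cytotoxicity after acute 40-min compound treatment of rat cortical neuron networks grown on 48-well MEA plates.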

[15] = molecular target: chimpanzee Androgen Receptor (AR), AR (gene 747460) (UniProt O97775); assay: NVS_NR_cAR: NovaScreen (NVS) Nuclear Receptor Binding Assay for chimpanzee Androgen Receptor (AR) (AID 2283346);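 also: radioligand displacement from AR measured by scintillation counting in a cell-free assay; a loss of bound radioligand signal versus DMSO counts as binding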
In short: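 Cell-free competition binding with insect-cell (Sf9/Sf21) extracted chimpanzee AR; scintillation signal from lysate at 72 h. Screened in duplicate at 25 uM, then concentration-response for actives; fitting relative to DMSO.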

[16] = molecular target: Muscarinic acetylcholine receptor M2 (Homo sapiens) (UniProt P08172); assay: NVS_GPCR_hM2: NovaScreen (NVS) G Protein-Coupled Receptor Assay for human Muscarinic, M2 Receptor (AID 2283273)
In short: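 CHO membrane prep, radioligand + test compound, 1 h; filtration, scintillation count. Screen 25 uM duplicate → conc. series for actives. Readout: decrease in binding vs DMSO control.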

[17] = molecular target: bovine Estrogen Receptor (ER), ESR1 (gene 407238) (UniProt P49884); assay: NVS_NR_bER: NovaScreen (NVS) Nuclear Receptor Binding Assay for bovine Estrogen Receptor (ER) (AID 2283345);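 also: actives lower the bound radioligand count which means they displace the ER ligand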
In short: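 Displacement of a radioligand from estrogen receptor in bovine uterine membrane preparations; scintillation signal taken at 18 hours, DMSO as baseline. Single-concentration duplicates (25 uM) preceded concentration-response follow-up of actives.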

[18] = CCTE_Deisenroth_5AR_NBTE_donor: CCTE's 5alpha-reductase NanoBRET Target Engagement Assay […], Deisenroth Lab (AID 2284319; active = hit-call score of the fitted dose curve at least 0.9, where 1 is the maximum; inactive = score below 0.9); conditions: actives raise or lower the signal
In short: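 HEK293T cells were reverse transfected with an SRD5A2-NanoLuc vector for 20 h, exposed to test chemical (8 points, 10 nM - 29.9 uM) for 3 h, then testosterone tracer for 2 h more. Donor luminescence (460 nm) was read; bidirectional fit versus DMSO.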

[19] = CCTE_Deisenroth_5AR_NBTE_acceptor: CCTE's 5alpha-reductase NanoBRET Target Engagement Assay - Autofluorescence Screen, Deisenroth Lab (AID 2284321; active = hit-call score of the fitted dose curve at least 0.9, where 1 is the maximum; inactive = score below 0.9;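 also: compound fluorescence in the acceptor channel under 460 nm excitation flags autofluorescence artifacts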); conditions: actives raise or lower the signal
In short: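 Acceptor fluorescence intensity was read as an artifact-detection endpoint. Test chemicals at an assumed nominal 100 uM were excited at 460 nm across three independent runs. Activity was fitted bidirectionally against DMSO.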

[20] = molecular target: human Norepinephrine Transporter (NET), SLC6A2 (gene 6530) (UniProt P23975); assay: NVS_TR_hNET: NovaScreen (NVS) Transporter Assay for human Norepinephrine Transporter (NET) (AID 2283377);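 also: cell-free membrane protein extracted from CHO cells expressing human NET; displacement of radioligand from human NET seen as loss of scintillation signal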
In short: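 Scintillation counts of filter-retained radioligand served as the readout, taken 1 h post-dosing in a cell-free CHO-derived system. Test chemicals ran first at 25 uM in duplicate; confirmed hits were retested across concentrations.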

Luciferin 4-monooxygenase (Photinus pyralis), sequence (P08659 whole entry, looked up): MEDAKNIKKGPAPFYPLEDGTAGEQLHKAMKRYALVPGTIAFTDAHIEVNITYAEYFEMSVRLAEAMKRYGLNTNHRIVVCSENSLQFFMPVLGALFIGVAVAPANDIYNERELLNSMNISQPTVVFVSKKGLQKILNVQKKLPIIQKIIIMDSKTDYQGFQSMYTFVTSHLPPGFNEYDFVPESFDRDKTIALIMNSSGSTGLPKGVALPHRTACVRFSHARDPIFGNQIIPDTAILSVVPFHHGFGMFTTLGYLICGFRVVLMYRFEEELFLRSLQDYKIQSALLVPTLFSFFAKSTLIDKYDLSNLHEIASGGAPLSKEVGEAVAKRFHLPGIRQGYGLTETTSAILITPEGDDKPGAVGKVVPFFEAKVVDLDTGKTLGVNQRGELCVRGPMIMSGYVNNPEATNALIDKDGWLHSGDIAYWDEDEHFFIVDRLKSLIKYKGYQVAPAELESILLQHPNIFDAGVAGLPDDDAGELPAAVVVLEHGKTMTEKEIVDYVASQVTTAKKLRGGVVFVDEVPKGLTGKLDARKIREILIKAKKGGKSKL
bovine Estrogen Receptor (ER), ESR1 (gene 407238), sequence (P49884 whole entry, looked up): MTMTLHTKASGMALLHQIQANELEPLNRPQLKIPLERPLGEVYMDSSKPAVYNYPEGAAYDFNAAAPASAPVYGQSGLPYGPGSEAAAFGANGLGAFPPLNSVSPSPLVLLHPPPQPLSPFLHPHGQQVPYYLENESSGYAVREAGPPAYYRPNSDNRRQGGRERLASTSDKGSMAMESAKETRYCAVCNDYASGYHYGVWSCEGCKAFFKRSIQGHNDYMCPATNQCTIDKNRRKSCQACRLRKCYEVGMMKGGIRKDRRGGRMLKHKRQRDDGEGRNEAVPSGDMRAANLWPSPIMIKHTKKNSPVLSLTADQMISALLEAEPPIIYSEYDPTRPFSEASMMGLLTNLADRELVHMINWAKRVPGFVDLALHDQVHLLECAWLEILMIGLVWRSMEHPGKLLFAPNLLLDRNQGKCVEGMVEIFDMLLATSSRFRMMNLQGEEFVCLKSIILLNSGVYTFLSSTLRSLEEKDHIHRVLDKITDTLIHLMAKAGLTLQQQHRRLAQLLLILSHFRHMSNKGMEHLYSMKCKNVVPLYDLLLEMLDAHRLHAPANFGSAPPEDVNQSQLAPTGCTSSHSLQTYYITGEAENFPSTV
human CYP2D6, CYP2D6 (gene 1565), sequence (P10635 whole entry, looked up): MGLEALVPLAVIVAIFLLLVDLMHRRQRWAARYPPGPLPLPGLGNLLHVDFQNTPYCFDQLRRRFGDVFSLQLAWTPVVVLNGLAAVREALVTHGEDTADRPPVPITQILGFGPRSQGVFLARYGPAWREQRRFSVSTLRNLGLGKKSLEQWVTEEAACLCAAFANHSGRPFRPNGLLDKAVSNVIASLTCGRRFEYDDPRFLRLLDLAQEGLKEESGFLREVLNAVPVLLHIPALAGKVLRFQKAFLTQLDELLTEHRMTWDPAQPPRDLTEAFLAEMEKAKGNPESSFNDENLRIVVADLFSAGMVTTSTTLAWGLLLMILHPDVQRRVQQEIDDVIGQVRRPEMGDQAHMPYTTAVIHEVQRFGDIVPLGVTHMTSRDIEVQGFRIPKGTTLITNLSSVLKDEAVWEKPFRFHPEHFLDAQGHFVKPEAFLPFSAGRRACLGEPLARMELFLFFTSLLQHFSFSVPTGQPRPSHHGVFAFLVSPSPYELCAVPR
Muscarinic acetylcholine receptor M2 (Homo sapiens), sequence (P08172 whole entry, looked up): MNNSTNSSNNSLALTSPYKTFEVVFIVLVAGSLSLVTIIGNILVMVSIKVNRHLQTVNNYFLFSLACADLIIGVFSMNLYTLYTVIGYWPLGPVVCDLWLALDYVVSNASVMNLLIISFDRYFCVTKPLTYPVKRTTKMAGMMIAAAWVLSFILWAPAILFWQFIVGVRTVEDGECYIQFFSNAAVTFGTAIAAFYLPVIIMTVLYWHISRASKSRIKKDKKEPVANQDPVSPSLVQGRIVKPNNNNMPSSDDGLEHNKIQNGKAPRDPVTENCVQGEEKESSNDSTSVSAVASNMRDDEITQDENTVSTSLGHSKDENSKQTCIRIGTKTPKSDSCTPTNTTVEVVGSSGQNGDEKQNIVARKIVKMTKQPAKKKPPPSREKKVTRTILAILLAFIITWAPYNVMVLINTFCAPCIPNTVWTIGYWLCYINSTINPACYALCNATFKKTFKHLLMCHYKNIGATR
mouse Estrogen Receptor alpha (Era), Esr1 (gene 13982), sequence (P19785 whole entry, looked up): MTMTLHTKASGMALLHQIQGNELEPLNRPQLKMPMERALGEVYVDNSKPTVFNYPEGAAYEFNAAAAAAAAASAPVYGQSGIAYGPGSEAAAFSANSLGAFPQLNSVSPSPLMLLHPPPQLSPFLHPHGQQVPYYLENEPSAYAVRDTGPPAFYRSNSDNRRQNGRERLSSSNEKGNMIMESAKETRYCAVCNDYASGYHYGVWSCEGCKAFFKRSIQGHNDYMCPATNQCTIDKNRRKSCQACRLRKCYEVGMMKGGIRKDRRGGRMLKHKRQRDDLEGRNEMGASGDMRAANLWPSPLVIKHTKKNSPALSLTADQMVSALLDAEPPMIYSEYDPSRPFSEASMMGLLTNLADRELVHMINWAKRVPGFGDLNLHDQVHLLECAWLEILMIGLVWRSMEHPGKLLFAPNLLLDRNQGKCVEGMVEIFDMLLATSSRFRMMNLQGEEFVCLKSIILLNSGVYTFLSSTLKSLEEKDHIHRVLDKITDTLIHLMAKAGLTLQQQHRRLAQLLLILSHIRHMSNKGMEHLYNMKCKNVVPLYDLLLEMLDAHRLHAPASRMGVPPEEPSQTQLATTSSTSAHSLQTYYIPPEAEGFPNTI
human Peripheral-type Benzodiazepine Receptor (PBR), TSPO (gene 706), sequence (P30536 whole entry, looked up): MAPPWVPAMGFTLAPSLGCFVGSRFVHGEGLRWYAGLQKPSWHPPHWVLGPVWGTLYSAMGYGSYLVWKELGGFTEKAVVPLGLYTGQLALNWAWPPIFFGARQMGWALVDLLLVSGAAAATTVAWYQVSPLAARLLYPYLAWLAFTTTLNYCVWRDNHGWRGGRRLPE
chimpanzee Androgen Receptor (AR), AR (gene 747460), sequence (O97775 whole entry, looked up): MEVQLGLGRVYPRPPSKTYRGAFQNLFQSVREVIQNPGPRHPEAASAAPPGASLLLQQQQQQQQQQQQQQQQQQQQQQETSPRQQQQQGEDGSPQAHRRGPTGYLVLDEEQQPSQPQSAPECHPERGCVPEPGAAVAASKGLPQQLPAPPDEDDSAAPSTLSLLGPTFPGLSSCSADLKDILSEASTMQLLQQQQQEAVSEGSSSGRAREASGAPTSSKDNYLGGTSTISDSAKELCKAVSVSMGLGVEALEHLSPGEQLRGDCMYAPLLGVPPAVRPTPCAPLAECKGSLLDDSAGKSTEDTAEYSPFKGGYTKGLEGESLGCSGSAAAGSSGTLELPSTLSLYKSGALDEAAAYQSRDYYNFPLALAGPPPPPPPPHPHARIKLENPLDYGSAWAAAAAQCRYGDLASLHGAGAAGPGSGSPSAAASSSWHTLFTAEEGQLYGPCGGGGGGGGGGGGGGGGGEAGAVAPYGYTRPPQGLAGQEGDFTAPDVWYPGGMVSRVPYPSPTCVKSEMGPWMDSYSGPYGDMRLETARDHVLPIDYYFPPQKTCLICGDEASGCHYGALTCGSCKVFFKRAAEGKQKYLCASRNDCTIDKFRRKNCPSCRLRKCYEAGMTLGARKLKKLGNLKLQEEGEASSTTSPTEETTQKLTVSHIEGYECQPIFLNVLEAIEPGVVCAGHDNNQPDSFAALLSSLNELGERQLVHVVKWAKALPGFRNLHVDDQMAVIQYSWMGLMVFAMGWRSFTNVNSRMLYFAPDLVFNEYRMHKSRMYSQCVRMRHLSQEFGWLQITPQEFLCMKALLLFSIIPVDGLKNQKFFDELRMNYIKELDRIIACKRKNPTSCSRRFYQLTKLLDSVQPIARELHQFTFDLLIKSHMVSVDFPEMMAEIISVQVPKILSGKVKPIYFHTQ
human Norepinephrine Transporter (NET), SLC6A2 (gene 6530), sequence (P23975 whole entry, looked up): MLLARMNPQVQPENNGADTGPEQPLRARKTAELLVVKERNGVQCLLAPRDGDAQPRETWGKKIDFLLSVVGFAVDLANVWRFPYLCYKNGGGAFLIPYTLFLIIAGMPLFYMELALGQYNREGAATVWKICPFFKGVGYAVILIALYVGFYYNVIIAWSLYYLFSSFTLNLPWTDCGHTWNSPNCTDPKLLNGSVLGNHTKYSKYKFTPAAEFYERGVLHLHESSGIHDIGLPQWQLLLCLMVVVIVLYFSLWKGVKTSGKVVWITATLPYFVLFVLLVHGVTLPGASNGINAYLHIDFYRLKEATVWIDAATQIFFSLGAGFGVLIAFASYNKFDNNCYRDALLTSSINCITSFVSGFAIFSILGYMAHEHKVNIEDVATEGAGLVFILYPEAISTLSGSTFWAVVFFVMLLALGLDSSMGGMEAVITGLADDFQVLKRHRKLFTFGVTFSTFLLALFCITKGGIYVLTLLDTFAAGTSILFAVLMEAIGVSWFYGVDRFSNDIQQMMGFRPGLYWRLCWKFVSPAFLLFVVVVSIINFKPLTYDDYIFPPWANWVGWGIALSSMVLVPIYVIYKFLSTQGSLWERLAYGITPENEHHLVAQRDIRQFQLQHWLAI

Cc1cc(O)cc(C)c1Cl
AC50 [1]: 8.12 µM (active) | outcome [2]: inactive | AC50 [3]: 13.8 µM (active) | outcome [4]: inactive

CCCCOC(=O)COc1ccc(Cl)cc1Cl
outcome [2]: inactive | AC50 [3]: 74.6 µM (active) | outcome [4]: inactive

Sc1nc2ccccc2s1
AC50 [5]: 3 µM (active) | AC50 [6]: 1.42 µM (active) | outcome [7]: inactive | outcome [8]: inactive

C=CC(C)(CCC=C(C)C)OC(=O)c1ccccc1 (centres undefined)
outcome [9]: inactive

NC(N)=Nc1nc(CSCCC(N)=NS(N)(=O)=O)cs1
outcome [10]: inactive | outcome [11]: inactive | outcome [12]: inactive | outcome [13]: inactive | outcome [14]: inactive

Cc1cc(-n2nc3ccc(Cl)cc3n2)c(O)c(C(C)(C)C)c1
AC50 [15]: 0.741 µM (active)

CCCCC(CC)COC(=O)CS (centres undefined)
AC50 [6]: 25.6 µM (active) | outcome [7]: inactive | outcome [8]: inactive

c1ccc(CNc2ncnc3nc[nH]c23)cc1
outcome [2]: inactive | outcome [3]: inactive | AC50 [4]: 21.9 µM (active)

Clc1ccccn1
outcome [16]: inactive

Cc1cc2nc3c(=O)[nH]c(=O)nc-3n(C[C@H](O)[C@H](O)[C@H](O)CO)c2cc1C
outcome [17]: inactive | outcome [9]: inactive | outcome [18]: inactive | outcome [19]: inactive

CN(C)CCC(c1ccc(Cl)cc1)c1ccccn1 (centres undefined)
AC50 [5]: 5 µM (active) | AC50 [16]: 10.3 µM (active) | AC50 [20]: 7.29 µM (active) | AC50 [10]: 3.59 µM (active) | AC50 [11]: 22.8 µM (active) | outcome [12]: inactive | AC50 [13]: 27.7 µM (active) | outcome [14]: inactive

Cc1cc(C)c(S(=O)(=O)O)cc1N=Nc1cc(S(=O)(=O)O)c2ccccc2c1O
AC50 [6]: 14.5 µM (active) | AC50 [7]: 13.1 µM (active) | AC50 [8]: 2.98 µM (active)

CCCCCCCCCC/C=C/C1CC(=O)OC1=O (centres undefined)
outcome [17]: inactive

CC1=NN(c2cc(Cl)c(S(=O)(=O)O)cc2Cl)C(=O)C1N=Nc1ccc(S(=O)(=O)O)cc1 (centres undefined)
outcome [18]: inactive | outcome [19]: inactive

O=C(C(=O)c1ccccc1)c1ccccc1
AC50 [1]: 9.56 µM (active)
